aSyn 5UTR act = Activators via SNCA 5'UTR binding, MLPCN; alpha-synuclein 5'UTR reporter, activators screen; activity score, % (tested at 7.5 µM), hits read low; 300,000 compounds, 7.1% hits; AID 1814, 2009; in the data active = activity score below about -60%
Active calls of the source: *. The sample as a whole holds a higher share of hits than the screen did.

SMILES | aSyn 5UTR act
CCOC(=O)c1cnc2cc(-c3ccc(Br)cc3)nn2c1C | -131*
CC(C)c1cc2c(c(O)c1O)[C@@]13CCCC(C)(C)C1CC2OC3=O (some centres not stated) | -126*
c1ccc(C2CSc3ccccc3N2)cc1 (configuration not stated) | -196*
N/C(=N\O)c1ccc(NC(=O)c2ccc(Br)o2)cc1 | -67*
COc1ccc2c(c1)-c1nc(NC(=O)c3cccs3)sc1CC2 | -122*
CCOc1ccc(-c2cc(C(=O)N3CCC(C)CC3)c3ccccc3n2)cc1 | -128*
C=CCSc1nnc(-c2cc3c(s2)-c2ccccc2CC3)o1 | -104*
Cc1ccc2nc(N3C(=O)CNC3=S)sc2c1 | -68*
O=[N+]([O-])c1cccc(/C=N/Nc2cc(N3CCOCC3)ncn2)c1 | -90*
N#Cc1c(NC(=O)c2cccnc2)sc2c1CCC2 | -150*
CCN(CC)c1ccc(NC(=O)c2cncc(Br)c2)cc1 | -279*
O=c1[nH]c(=O)n([C@H]2C[C@H](O)[C@@H](CO)O2)cc1C(F)(F)F | 77
Clc1ccc(N2CCN(/N=C/c3cccnc3)CC2)cc1 | -67*
CCCCC(=O)Nc1ccc(NC(=O)c2ccco2)cn1 | -75*
Cn1c(NCc2cccs2)nc2ccccc21 | -63*
O=[N+]([O-])c1ccccc1N/N=C/c1cccc(O)c1O | -104*
COc1ccc(-c2nc3n(c2C)CCC3)cc1 | -63*
Cc1ccc2[nH]c(-c3cccc(N)c3)cc2c1 | -209*
COCCN=C1Sc2nc3cc(C)c(C)cc3cc2CN1Cc1cccs1 | -78*
CCCOc1ncnc2c1[nH]c1ccccc12 | -142*
Clc1ccc2nnnc(-c3ccccc3)c2c1 | -375*
COc1ccc(/C(N)=N/OC(=O)c2ccc3c(c2)OCO3)cc1 | -98*
CCCC1=[N+](CC(=O)c2ccccc2)CCn2cccc21 | -72*
CC(=O)c1ccc(NC(=O)CCOc2cc(C)ccc2C)cc1 | -91*
Cc1ccc2cc(/C=C/C(=O)c3ccco3)c(Cl)nc2c1 | -121*
SMILES | aSyn 5UTR act
COC(=O)c1sc(Nc2ccccc2)nc1C | -157*
Cc1nn(-c2ccc3ccccc3c2)c(=O)c2ccccc12 | -183*
Cc1[nH]c2ccccc2c1-c1nc2ccccc2[nH]1 | -78*
CCCC(=O)Nc1ccc(-c2nc3cc(C)ccc3o2)cc1 | -149*
O=C(c1cc(-c2ccccc2)on1)N1CCCCCC1 | -200*
O=C(Nc1ccc(Cl)cc1)c1ccc(-c2ccccn2)s1 | -170*
Cc1cc(NC(=O)/C=C/c2ccccc2)no1 | -156*
Cc1nc(NC(=O)CCc2ccccc2)sc1C | -86*
O=C(/C=C/c1ccc(Cl)c(Cl)c1)N1CCc2ccccc21 | -241*
COc1ccc(N/C=C2/Sc3ccccc3NC2=O)cc1 | -148*
Cc1ccc(NCCC(=O)c2ccc(Cl)cc2)cc1C | -99*
Cc1ccc(C(=O)NC(C)C2CC3CCC2C3)c(C)c1 (configuration not stated) | -102*
COc1ccc(CNC(=O)CSc2nnc(NC(=O)c3ccccc3F)s2)cc1 | -69*
Brc1ccc(-c2noc(CCc3ccccc3)n2)o1 | -119*
Brc1ccc(-c2ncc3ccccn23)cc1 | -130*
Cc1nc2cc(NC(=O)CCS(=O)(=O)c3ccccc3)ccc2s1 | -172*
Cn1c(O)c(N=NC(=O)c2ccccc2O)c2ccccc21 | -103*
N#CC(C#N)=c1ccc2c(c1)NC1(CCCCC1)N=2 | -337*
CC(C)CNC(=S)NC1CC2CCCC(C1)N2C1CCCCC1 (configuration not stated) | -107*
O=C(O)c1cc(-c2c[nH]c3ccccc23)nc2cc3ccccc3cc12 | -66*
CCOc1ccccc1C1CC(=O)Nc2cc3c(cc21)OCCO3 (configuration not stated) | 92
Cc1cc(NC(=O)c2ccc(C)c(C)c2)no1 | -106*
Cc1ccc(Nc2nc(N)nc(CSc3nccn3C)n2)c(C)c1 | -101*
CC(C)Cc1nnc(NC(=O)c2cc3c(s2)CCC3)s1 | -207*
N#Cc1c(N2CCOCC2)nsc1-c1ccc(C(F)(F)F)cc1 | -134*
SMILES | aSyn 5UTR act
Cc1ccsc1/C=C1/SC(N2CCOCC2)=NC1=O | -80*
O=C(Nc1nccs1)C(Br)C(Br)c1ccccc1 (configuration not stated) | -75*
COC(=O)C1=C(C)N(Cc2ccccc2)C(=NCc2cccc(C(F)(F)F)c2)N[C@H]1c1cccc(F)c1 | 57
Cc1cccc(C(=O)Nc2ccc(C(=O)N3CCCCC3C)cc2)c1 (configuration not stated) | -84*
c1ccc(C2Nc3ccccc3-c3nc4ccccc4n32)nc1 (configuration not stated) | -74*
Cc1[nH]c(=O)c(C(=O)/C=C/c2ccccc2F)c2c1CCCC2 | -364*
O=C(NCC(O)c1ccccc1)c1ccccc1 (configuration not stated) | -80*

Screens as filed in PubChem BioAssay.
